# The full ranking holds about 33,000 sequences; the median of “E-score (-0.5 to 0.5)” is about -0.041, and the highest 2% start at about 0.37. The entries come from a sample that favours the highest values as a whole.
# Target: T1, Ecm22 (UniProt Q05958)
# T1 sequence: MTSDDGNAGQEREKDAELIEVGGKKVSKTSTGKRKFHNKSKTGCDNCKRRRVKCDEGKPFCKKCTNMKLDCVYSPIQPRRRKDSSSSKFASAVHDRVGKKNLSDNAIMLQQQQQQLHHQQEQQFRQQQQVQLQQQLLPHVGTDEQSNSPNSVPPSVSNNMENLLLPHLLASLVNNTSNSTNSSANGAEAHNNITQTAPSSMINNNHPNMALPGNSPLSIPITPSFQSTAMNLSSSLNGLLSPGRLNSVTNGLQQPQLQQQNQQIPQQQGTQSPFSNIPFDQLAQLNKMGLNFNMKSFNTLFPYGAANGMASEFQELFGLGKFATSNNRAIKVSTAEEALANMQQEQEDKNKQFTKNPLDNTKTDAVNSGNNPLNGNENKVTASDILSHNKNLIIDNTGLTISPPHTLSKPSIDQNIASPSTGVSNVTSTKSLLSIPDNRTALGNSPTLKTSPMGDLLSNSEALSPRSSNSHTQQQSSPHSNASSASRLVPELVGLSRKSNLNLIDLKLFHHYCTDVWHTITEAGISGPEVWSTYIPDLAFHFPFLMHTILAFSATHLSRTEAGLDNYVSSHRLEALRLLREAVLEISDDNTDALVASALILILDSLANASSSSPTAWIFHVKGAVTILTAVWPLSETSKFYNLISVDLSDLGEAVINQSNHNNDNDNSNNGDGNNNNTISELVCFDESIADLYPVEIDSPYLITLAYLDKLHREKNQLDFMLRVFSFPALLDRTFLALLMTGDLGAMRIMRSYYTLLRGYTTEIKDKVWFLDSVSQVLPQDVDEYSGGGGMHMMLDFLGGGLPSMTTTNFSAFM
# Test: PBM E-score (8-mer binding enrichment) (E-score (-0.5 to 0.5)); higher = stronger / more preferred TF binding
# Settings: protein concentration: 200 nM; construct: GST-full length
# Procedure: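 Universal 'all 10-mer' protein binding microarrays (Agilent AMADID 015681) probed with GST-tagged S. cerevisiae TFs (full-length or DBD) made by in vitro transcription/translation (PURExpress), about 100-200 nM. Bound TF was detected with fluorescent anti-GST. Each ungapped 8-mer (which stands for itself and its reverse complement) is scored by the PBM enrichment score (E-score), a modified Wilcoxon-Mann-Whitney statistic from -0.5 to +0.5, computed with the Universal PBM Analysis Suite. Scale: above 0.35 generally sequence-specific binding.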
row,Sequence,PBM E-score
1,AGCGGGAG,-0.188
2,GGATCCCC,-0.0315
3,GGTTACGA,0.381
4,TCCAGGGA,-0.173
5,CACGACGG,0.167
6,ACGGAACG,0.442
7,GAATACTA,0.141
8,CGGATTTC,0.0823
9,ACAGCCCT,-0.279
10,AAGTGCAA,-0.0854
11,CAAGTGCG,-0.0245
12,ACCGAGCT,0.235
13,GATGTTGC,0.00895
14,ACACGAAT,0.217
15,AGGTCGGC,-0.138
16,CACGACAG,0.0642
17,CGTACGTA,0.367
18,ATTCGTTC,0.432
19,ACGCCACC,-0.0558
20,GCGACGTA,0.265
21,CTTCTTCA,-0.341
22,CCCGTATA,0.471
23,AGGTACGG,0.424
24,CCGAGTTA,0.0641
25,AAAATCAC,-0.0192

row,Sequence,PBM E-score
1,TACGACTA,0.438
2,AACGATTA,0.382
3,GTACGAAA,0.467
4,CCTCTAAA,-0.193
5,GAGTACGA,0.426
6,AGGAAATG,-0.11
7,ATCCTACC,-0.186
8,ACGACGTC,0.393
9,ACGTATTC,0.144
10,TTCTTAAA,-0.107
11,GACACCTC,0.148
12,CTGTCGTC,0.161
13,AGTATAGC,0.0261
14,ATTTTACC,0.06
15,CGTACCCC,0.453
16,AACGAGGT,0.447
17,CAGTTTAG,-0.0933
18,CACGATTC,0.244
19,ACAATAAT,-0.0625
20,GGGAACCA,-0.215
21,CGTTAAAC,0.392
22,GGCACAAC,-0.169
23,GTGTCGGA,0.0575
24,ACGTACGT,0.245
25,GGCATTAC,-0.132

row,Sequence,PBM E-score
1,CCACGAAA,-0.0672
2,CCAGGGCA,-0.108
3,AACGAGCG,0.459
4,CACTGTCG,0.109
5,CCGCCACA,-0.107
6,ATTTGCGG,0.0753
7,GAACGACC,0.451
8,ACTCGCAG,0.0817
9,TGTTTAAA,-0.172
10,GCGGCTAA,-0.034
11,GCAGTAAA,-0.0139
12,GAGAACAA,0.124
13,ACACGGCA,0.108
14,AAAAATGA,-0.0643
15,CTGCGGGC,-0.163
16,CGCGTTTC,0.0578
17,CCCCGAAC,-0.0375
18,TCCGTAGA,-0.0285
19,ATCCAAGC,-0.231
20,CTCGTTAA,0.437
21,AACCAATT,-0.233
22,ACCCTTGG,-0.233
23,GGTACAAC,0.0714
24,CCTAACAC,0.0728
25,AGATACGG,0.28

row,Sequence,PBM E-score
1,CCCGCTGA,-0.32
2,CAGGAAAA,-0.019
3,CGAGTACA,0.246
4,AGCAACGG,0.203
5,AACCCGAG,0.267
6,CCAGTTGC,-0.196
7,AAAGATGT,-0.0546
8,GATCGTAC,0.454
9,CAGTTCCG,0.14
10,ACCGGACA,-0.108
11,CCTCGTTC,0.474
12,AAGTACGC,0.0885
13,ACGGCGAC,0.21
14,GAACTTGC,-0.0845
15,CCACGAGA,-0.117
16,CTCAGTTA,-0.187
17,CCACAGTC,-0.189
18,CCGGAATC,-0.169
19,GTCAGGGA,-0.19
20,CCGCATAA,0.119
21,CAATACGA,0.403
22,CCGGTACC,-0.103
23,ACTTCCAA,-0.156
24,CGTAGCTC,0.32
25,AAGCTCGT,0.38

row,Sequence,PBM E-score
1,GGATCGGA,0.159
2,CCACCCGC,-0.0883
3,ATTTGAAC,0.0528
4,GTTTAGTA,0.271
5,AACGGAGA,0.18
6,CGCCGTAA,0.26
7,AACGTTCC,0.259
8,AAGAGTAG,-0.211
9,GATCGTTA,0.211
10,ACGCGGTG,-0.00032
11,ACGTCGTG,0.117
12,ACTCGGAT,0.318
13,TATTACGA,0.389
14,CCTCGCTA,0.215
15,CTCCGTAC,0.386
16,CACGTACG,0.338
17,ACCGTACA,0.371
18,AGGTTAGA,-0.186
19,GTGTTTCA,-0.0721
20,CAATGGGC,-0.209
21,CAGGAACC,-0.171
22,AAACTCCG,-0.112
23,ATCATACA,0.0909
24,ACTCGTTG,0.274
25,ACCTAAAT,0.112

row,Sequence,PBM E-score
1,CGTTTCGA,0.202
2,AGTAAACA,0.0411
3,GTTCACCA,0.0888
4,GGAAATCC,-0.00159
5,CGTATAAC,0.473
6,ACAGCACC,-0.276
7,CGAACGAG,0.428
8,ATGCTGAG,-0.31
9,ACCCGTAC,0.374
10,CCCTTCCA,-0.32
11,CTCGTTTC,0.453
12,GACCAGGC,-0.228
13,ACGTACGG,0.362
14,GATACGAC,0.464
15,CTTTCGTA,0.428
16,CCTTCCGC,-0.184
17,GCCACTCA,-0.196
18,AGGAGCCG,-0.0656
19,ATCATAGC,-0.0799
20,ATATCAAC,-0.103
21,CAGGAACG,0.463
22,CCCTCGTA,0.477
23,CTCGCTCA,0.358
24,CTGACGTA,0.132
25,CTCTCTAA,-0.232

row,Sequence,PBM E-score
1,GGTATGGA,-0.15
2,ATATAAAC,0.212
3,CGATACGC,0.2
4,ATACGTAA,0.278
5,TACGACCA,0.449
6,AGCGGGTG,-0.186
7,GTATCGAC,0.165
8,CCTATACG,0.465
9,CAGAACGG,0.075
10,GTGTACGA,0.481
11,CGGGTCTC,0.00746
12,GAGAGCAC,-0.00667
13,TAAGTGCA,0.0499
14,AGGGAGAT,-0.275
15,CATTCCTC,0.0616
16,GATACGAA,0.445
17,AGATAGGG,-0.127
18,GGCGCCCA,-0.0786
19,CGATATGC,0.188
20,ACACGATC,0.0695
21,ACGAAACT,0.369
22,ACTTTGGG,-0.263
